This is part of a sample that, as a whole, favours compounds with a hit. Of some 79,000 tested, about 15% had one in any assay. Rule as the data show it: active = growth inhibition above about 70%; inactive = the rest.
Experiments:
[1] = NCI Yeast Anticancer Drug Screen. Data for the rad50 strain (AID 155);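 also: 0% = growth of vehicle-only cultures of the same strain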; conditions: S. cerevisiae rad50 strain growth inhibition; at 50.0 µM; hits give high values
Method in brief: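 Compounds were tested on a yeast strain with an engineered DNA damage repair alteration; the reported value is growth inhibition normalised to vehicle treatment.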

[2] = NCI Yeast Anticancer Drug Screen. Data for the mec2-1 strain (AID 157); conditions: S. cerevisiae mec2-1 strain, at 50.0 µM, hits give high values
Method in brief: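 Mutant yeast (mec2-1) grown with compound; growth inhibition relative to vehicle control reported.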

[3] = NCI Yeast Anticancer Drug Screen. Data for the sgs1 mgt1 strain (AID 161);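 also: 0% = growth of cultures given vehicle only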; conditions: S. cerevisiae sgs1 mgt1 strain, at 50.0 µM, hits give high values
Method in brief: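 Percent growth inhibition was derived by comparing compound-exposed mutant yeast with vehicle-exposed cultures. The strain carries alterations in DNA damage repair.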

[4] = NCI Yeast Anticancer Drug Screen. Data for the cln2 rad14 strain (AID 165);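 also: 0% = growth equal to vehicle treated cultures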; conditions: S. cerevisiae cln2 rad14 strain, at 50.0 µM, hits give high values
Method in brief: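 Readout is yeast growth inhibition versus vehicle-treated controls, using a strain with cln2 and rad14 alterations exposed to compound.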

[5] = NCI Yeast Anticancer Drug Screen. Data for the bub3 strain (AID 167); conditions: S. cerevisiae bub3 mutant strain, at 50.0 µM, hits give high values
Method in brief: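 Growth of a checkpoint-deficient yeast mutant is measured after compound exposure. Values represent inhibition relative to vehicle.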

[6] = NCI Yeast Anticancer Drug Screen. Data for the mlh1 rad18 strain (AID 175); conditions: S. cerevisiae mlh1 rad18 strain growth inhibition; at 50.0 µM; hits give high values
Method in brief: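 Genetically defined yeast (DNA repair-deficient) exposed to compounds; growth inhibition determined relative to vehicle.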

Measured: growth inhibition

O=C(O)C1C2Cc3ccccc3C21 (stereo unspecified)
inactive: [1] 18.1% | [2] 10.4% | [3] -8.35% | [4] -5.9% | [5] -20.3% | [6] -12.6%

[Ni+2].[S-]CC[S-]
inactive: [1] 0.4% | [2] 12.4% | [3] -8.75% | [4] 1.95% | [5] 0.4% | [6] -4.85%

CCC1(CC)C(=O)N(C)P(=O)(Oc2ccccc2)N(C)C1=O
inactive: [1] 5.7% | [2] 15.4% | [3] 9.3% | [4] 1.6% | [5] 7.1% | [6] 4.6%

CCNCCC1(CC)C(=O)NC(=O)NC1=O
inactive: [1] -22.2% | [2] -16.8% | [3] -27.4% | [4] 2.2% | [5] -43.7% | [6] -10.6%

O=C1NC(=O)C(C(=O)C(=O)Nc2cc(Cl)ccc2Cl)C(=O)N1
inactive: [1] -7.45% | [2] -25.3% | [3] -20.6% | [4] 4.7% | [5] -22.4% | [6] -12.3%

CCCCN1COC2CCCCC21 (stereo unspecified)
inactive: [1] 20.6% | [2] -13.2% | [3] -43.2% | [4] -12.6% | [5] -44.4% | [6] -32.9%

Reference: PubChem BioAssay (NCI)
